Screening results as filed in PubChem.
Rows were chosen to be rich in hits. Some 21% of all compounds tested hit in one or more screens of this group.
SARS PLP yeast: blocks SARS-CoV papain-like protease in a yeast assay; S. cerevisiae expressing SARS-CoV PLpro, growth rescue; Potency, µM (highest dose often 32.9 µM), inactives show top-dose activity, positive = growth rescue, hits mostly activators; AID 485353; 330,000 compounds, 0.19% hits; also: potency is read from the fitted curve at half-maximal effect; 0% is about no effect; nearly all actives have a fitted effect of over 55% in size
CHX counter: counter-screen hit for Shiga toxin inhibitors, cycloheximide; cell reporter, cycloheximide protein synthesis inhibition counterscreen; max response, %; 300,000 compounds, 12% hits; AID 2314; in the data active = max response mostly above about 13%, no sharp cut-off; inactive = mostly below about 14%; also: read at 38.3 µM for the half of the compounds with a filed dose; 0% is about no effect
Pf growth 48h: P. falciparum growth inhibition at 48 hours (one generation); P. falciparum luciferase growth in erythrocytes, 48 h; Potency, µM (series often up to 28.7 µM), for the others: top-dose activity change, negative = inhibition, hits mostly inhibitors; 310,000 compounds, 5.9% hits; AID 504832; active = well fitted inhibition curve with a large enough effect; inconclusive = small, poorly fitted or top-dose-only effect, or another doubt; inactive = no such curve, though single readings can be large or run the other way; also: potency is read from the fitted curve at half-maximal effect; % is scaled to controls: 0 for no effect and ±100 for the full control effect
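In quantitative HTS format, infected erythrocytes bearing luciferase-reporter parasites were treated for a single generation at 37 C. Luminescence after adding detection reagent served as the growth measure.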
Shiga inhibitor: blocks Shiga toxin action in Vero cells. Vero cells, Shiga toxin protein synthesis inhibition reporter. inhibition, % at 38.7 µM. 290,000 compounds, 9.2% hits; in the data active = inhibition mostly above about 28%, no sharp cut-off; inactive = mostly below about 43%; also: 0% is about no effect
NS1 function inh: inhibitors of influenza NS1 protein function; Potency, µM (highest dose often 46.1 µM), without a hit: at the highest dose activity, positive = more growth; 270,000 compounds, 0.4% hits; AID 2326; also: potency is read from the fitted curve at half-maximal effect; actives are rising curves; nearly all actives have a fitted effect of over 50% in size
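Growth recovery, yeast-based: influenza A NS1 expressed in S. cerevisiae causes slow growth, and suppressors are detected by OD600. The parent strain without NS1 is used as positive control.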
Pf growth 96h: P. falciparum growth inhibition at 96 hour, primary screen for plastid delayed-death inhibitors; Potency, µM (top dose mostly 28.7 µM), for the others: at the highest dose activity change, negative = inhibition, hits mostly inhibitors; 320,000 compounds, 6.9% hits; AID 504834; P. falciparum luciferase reporter growth, 96 h; active = well fitted inhibition curve with a large enough effect; inconclusive = small, poorly fitted or top-dose-only effect, or another doubt; inactive = no such curve, though single readings can be large or run the other way; also: potency is read from the fitted curve at half-maximal effect; % is scaled to controls: 0 for no effect and ±100 for the full control effect
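P. falciparum expressing integrated firefly luciferase grown in erythrocytes (2% hematocrit, 0.05% parasitemia final) with compounds for 96 hours at 37 C, 5% CO2. Growth inhibition read as loss of luminescence after adding luciferase detection reagent.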
* hit, by the source's call; i = inactive; ? = inconclusive; . = no result given; [ ] = dose if it differs, or a comment. Unless noted, calls follow the shape of the full dose curve.

SMILES	SARS PLP yeast	CHX counter	Pf growth 48h	Shiga inhibitor	NS1 function inh	Pf growth 96h
COCCNc1nc(SC)nc2sc3c(c12)CCN(C)C3	-0.1%	-1.2	0.4%	-3.3	0.0%	?
Cc1cc(C)cc(NS(=O)(=O)c2ccc3c(c2)c(=O)n(C)c(=O)n3C)c1	-6.4%	-5.8	11.7µM*	3.2	3.7%	.
COc1cc2[nH]c(=O)n(CCCCCC(=O)N3CC=C(c4ccccc4)CC3)c(=O)c2cc1OC	7.3%	10.1	.	-5.1	4.9%	-14.7%
COc1cccc(/C=C/C(=O)c2ccc(NC3=NCCCS3)cc2)c1	0.1%	17.8	-22.5%	53.7	.	33.4%
CNC(=O)Oc1ccc(-c2cn3cc(Cl)ccc3n2)cc1	8.0%	20.8*	23.9%	55.3	4.1%	3.9%
COc1ccc(-n2nc(C(=O)NCC(=O)Nc3cccc(Cl)c3)c3ccccc3c2=O)cc1	3.5%	-2.9	9.28µM*	-6.4	?	11.7µM*
COC(=O)C1=CN(CC2CCCO2)C=C(C(=O)OC)C1c1cc(OC)c(OC)c(OC)c1 (stereo not drawn)	.	-1.7	?	-17.6	-2.8%	4.15µM*
O=C(NCC1CCCO1)C(c1ccc(F)cc1)N(CC1CCCO1)C(=O)c1ccc(-c2ccccc2)[nH]1 (stereo not drawn)	1.0%	-1.6	2.08µM*	-2.5	-8.1%	26.4%
CC(Sc1ccc(Cl)cc1)C(=O)Nc1ccc(S(=O)(=O)N2CCOCC2)cc1 (stereo not drawn)	-3.8%	9.8	?	-15.7	-22.3%	-22.9%
O=C(O)C1Sc2[nH]c(=O)sc2C2c3ccc(O)cc3OC(=O)C12 (stereo not drawn)	2.4%	-3.7	13.3%	-14.3	3.1%	86.3%[5.75 µM]
CCOC(=O)c1ccc(NC(=O)C2C3C=CC(O3)C2C(=O)O)cc1 (stereo not drawn)	-9.3%	12.8	-16.4%	29.4	-10.1%	-7.0%
COc1ccc2c(c1)c(C(=O)CNc1nc(C)cs1)c(C)n2C	-31.9%	-3.7	?	-23.3	-20.1%	2.94µM*
Cc1ccc(NC(=O)CN(C)C(=O)c2ccc(Cl)nc2)cc1	-1.2%	-5.3	19.3%	-3.6	14.1%	27.3%
COC(=O)c1cc(S(=O)(=O)N2c3ccccc3CC2C)cn1C (stereo not drawn)	0.9%	-2.5	-7.5%	-5.6	-2.3%	20.1%
CCN=C1NN=C(c2ccc(C)cc2)CS1	-2.9%	38.0*	63.0%	105.9*	-22.3%	-47.9%
CC(C)c1cc(C(=O)NNC(=S)NC2CCCCC2)cs1	-4.6%	31.6*	120.5%	51.0*	-5.1%	101.5%
O=C(O)c1nc(-c2ccccc2)n(-c2cccc(C(F)(F)F)c2)n1	0.7%	9.1	0.0%	39.5	.	?
O=C(Oc1ccc(/C=N/O)cc1)c1ccccc1Cl	-1.9%	51.3*	22.3%	68.8*	-47.5%	30.7%
Nc1nc(-c2ccccc2)[nH]c(=O)c1N	3.8%	26.3*	17.4%	30.2*	21.3%	-21.4%
CCN(Cc1ccncc1)C(=O)c1ccccc1NS(=O)(=O)c1ccc(F)cc1	-0.3%	5.7	9.3%	-15.3	.	37.8%
Cc1cc(=O)n2nc(-c3ccc(C(F)(F)F)cc3)sc2n1	7.9%	33.4*	63.3%	9.6	8.2%	.
COc1ccccc1NC(=O)Nc1ccc(Cc2ccncc2)cc1	-1.1%	10.1	19.8%	49.8*	-7.0%	10.0%
CC(=O)Nc1cccc(N(C)S(C)(=O)=O)c1	0.7%	-4.1	-0.1%	-1.7	0.5%	39.8%
Cc1ccc(-c2noc(C3CCCN(C(=O)c4ccccc4)C3)n2)o1 (stereo not drawn)	0.5%	41.2*	165.6%	59.3*	-7.5%	-1.1%[5.75 µM]
COc1ccc2[nH]c(=O)c(CN(c3ccc(C)c(C)c3)S(C)(=O)=O)cc2c1	2.3%	-3.2	-21.2%	-8.5	.	6.57µM*
CC(=O)Nc1ccc(S(=O)(=O)NCC2CCC(C(=O)N3CCCCC3)CC2)cc1 (stereo not drawn)	1.0%	-0.5	-22.0%	22.7	-3.2%	18.5%
Nc1nnc(-c2cn(-c3ccccc3)nc2-c2ccc(Cl)cc2)o1	1.0%	6.3	3.7µM*	-2.3	3.3%	4.65µM*
Cc1nc(-c2ccccc2)nc(Cl)c1Cl	0.0%	1.8	?	13.4	.	57.7%
COc1cccc(-c2noc(-c3ccc4c(c3)OCO4)n2)c1	-3.5%	3.4	i	16.6	.	49.3%
